Experimental data taken from PubChem BioAssay AID602391 (National Center for Advancing Translational Sciences (NCATS), 2012).
The other results are listed elsewhere or left out. Records with an inconclusive call do not appear. Activity calls are given as the source filed them. Calls follow the shape of the dose curve; as a rule, active = well fitted inhibition curve with a large enough effect; inconclusive = small, poorly fitted or top-dose-only effect; inactive = flat fitted curve, though single readings scatter.

Assay: qHTS Assay for Inhibitors of Bacillus subtilis Sfp phosphopantetheinyl transferase (PPTase): SAR in hGST A1-1
Conditions: hGST A1-1 enzyme activity counter-screen; series mostly up to 114 µM; activity change, negative = inhibition: at the top concentration
From the text: The covalent attachment of a phosphopantetheinyl (4'-PP) arm to a variety of synthases and other proteins is a key posttranslational protein modification. The 4'-PP is installed on the proteins post-translationally from coenzyme A (CoA) on a conserved serine residue by action of phosphopantetheinyl transferase (PPTase) enzymes. Phosphopantetheinylation is essential for synthase activity, and removal of the PPTase gene precludes natural product synthesis in microorganisms, or in the case of fatty acid biosynthesis, renders the organism unviable. PPTase enzymes belong to a distinct structural superfamily. Within bacteria, these enzymes are grouped into two classes based upon primary structure, the AcpS-Type and Sfp-Type PPTases. […]
In search of small molecule Sfp-PPTase inhibitors, a fluorescence quenching assay was developed for detection of Bacillus subtilis Sfp-PPTase enzymatic activity in a miniaturized high-throughput format. […]
This assay sought to assess the promiscuity of test articles with an unrelated target enzyme. The appropriate target for this work was determined to be human glutathione-S-transferase, an enzyme responsible for detoxifying modifying electrophilic xenobiotics to enhance their excretion. […]

SMILES | activity change, negative = inhibition
COc1ccnc(NC(=S)N2CCN(c3ncc(C(F)(F)F)cc3Cl)CC2)c1 | -13.9% (inactive)
Cc1cc(C)nc(NC(=S)N2CCN(c3ccc(Cl)cc3C(F)(F)F)CC2)c1 | -4.49% (inactive)
